Assay outcomes (PubChem)
Most compounds without a hit are left out; they make up all but 7.8% or so of the library.
Vaccinia mCherry: vaccinia inhibition (mCherry reporter) | AID 720579 | Vaccinia virus mCherry reporter infection, fluorescence | Potency, µM (series often up to 36.5 µM), inactives show top-dose activity change, negative = inhibition, most hits filed as inhibitors | 310,000 compounds, 0.63% hits; calls by dose curve; tested in A549 cells; further: potency means the concentration at half of the fitted maximal effect; nearly all actives have a fitted effect of over 35% in size
HCV inh: inhibitors of hepatitis C virus infection; Huh7.5.1 HCVcc-Cre infection, luciferase reporter, 44 h; Potency, µM (titrated, usually from 41.8 µM), without a hit: at the top dose activity change, negative = inhibition, usual class: inhibitors; 340,000 compounds, 3.4% hits; AID 651820; active means well fitted inhibition curve with a large enough effect; inconclusive means small, poorly fitted or top-dose-only effect, or another doubt; inactive means no such curve, though single readings can be large or run the other way; further: potency means the concentration at half of the fitted maximal effect
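1,000 cells/well; 4 h culture; + compound; + HCVcc-Cre (~0.5 moi); 44 h; luciferase substrate, RT 15 min; read 15 sec.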
Marburg entry inh: Marburg virus entry inhibition; 300,000 compounds, 1.8% hits; Marburg virus pseudotyped entry inhibition, cell reporter; AID 540276; Potency, µM (doses to about 37.8 µM), for inactives: at the highest dose activity change, negative = inhibition, hits mostly inhibitors; calls by dose curve; tested in HEK293 cells; further: potency means the concentration at half of the fitted maximal effect
Vaccinia Venus: inhibitors of vaccinia virus (Venus reporter) | Vaccinia virus Venus reporter expression, fluorescence | Potency, µM (series often up to 36.5 µM), without a hit: top-dose activity change, negative = inhibition, actives largely listed as inhibitors | 330,000 compounds, 0.46% hits | AID 720580; calls by dose curve; tested in A549 cells; further: potency means the concentration at half of the fitted maximal effect; nearly all actives have a fitted effect of over 30% in size
LASV entry inh: inhibitors of Lassa virus binding or cell entry; Lassa virus pseudotype entry inhibition, cell reporter; Potency, µM (doses to about 37.9 µM), for the others: at the highest dose activity change, negative = inhibition, most hits filed as inhibitors; 300,000 compounds, 1.2% hits; AID 540256; calls by dose curve; tested in HEK293 cells; further: potency means the concentration at half of the fitted maximal effect; nearly all actives have a fitted effect of over 50% in size
HCMV antiviral: human cytomegalovirus inhibition. HFF cells, HCMV-luciferase reporter, 72 h; active compounds read low. activity change, negative = inhibition, % at 57.5 µM. 410,000 compounds, 4.5% hits. AID 1259415; in the data active means activity change below about -60%; inconclusive means no clear call, values can overlap the other calls; inactive means above about -39%
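Cell-based, HFFs, 1000 cells/well, 16 h 37C; cpds in DMSO + HCMV-luc, MOI 1 PFU/cell; 72 h 37C; OneGlo luminescence after 5 min RT; norm. to buffer vs Salinomycin 10uM.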
The depositor's hits bear a star; i = inactive; ? = inconclusive; · = not tested or not shown; [ ] = dose if it differs, or a comment. On the % scale 0 is the no-effect control and ±100 the full control effect.

SMILES	Vaccinia mCherry	HCV inh	Marburg entry inh	Vaccinia Venus	LASV entry inh	HCMV antiviral
O=C(COC(=O)c1ccc(O)cc1O)NC1CCCCCC1	·	13µM*	·	·	·	11
CC1=C/C(=N\OS(=O)(=O)c2ccccc2)C(C)=CC1=O	?	?	?	-26%	?	-100*
CCOC(=O)c1c(NC(=O)c2ccc(S(=O)(=O)N3CCC(C)CC3)cc2)sc2c1CCN(C(C)C)C2	-19%	·	·	-21%	1%[46.1 µM]	-18
O=C(NCCc1nnc2n1CCN(Cc1c(F)cccc1F)CC2)c1ccc(F)cc1	-16%	·	·	-16%	·	·
COC(=O)C1=C(C(=O)OC)[C@@H]2Nc3ccccc3[C@@]23C[C@@H](C(=O)OC)N(C(=O)Nc2ccc(C(F)(F)F)cc2)C3=N1	·	·	-15%[14.2 µM]	·	·	·
COc1ccc(-c2cn3nc(N4CCCC(C(=O)Nc5ccccc5F)C4)sc3n2)cc1 (stereo not drawn)	-27%	·	·	-22%	?	?
CCc1ccc(NC(=O)CCn2cnc3ccccc3c2=O)cc1	-10%	·	·	-4%	-9%[46.1 µM]	37
Cc1ccc(OCC(=O)N2CCC(Cc3ccccc3)CC2)c([N+](=O)[O-])n1	·	-4%	·	·	·	-74*
CN(C)c1ccc(C(=O)OCC(=O)N2CCCC2)cc1	27%	3%	?	-3%	-3%	7
Cc1nc(NCc2c(C)nn(C)c2Cl)sc1-c1ccn(CC2COc3ccccc3O2)n1 (stereo not drawn)	-24%	·	·	-13%	·	·
COc1ccc(NC(=O)COc2ccccc2Cl)cc1S(=O)(=O)N1CCCCC1	-31%	10µM*	?	?	?	?
CCS(=O)(=O)Nc1cc(C(=O)N[C@H]2CCCCNC2=O)c2c(c1)nc(-c1ccccc1)n2C	i	·	·	-12%	·	·
CCCCCCCCCCOC(=O)Cn1c(COc2ccccc2C)[n+](C)c2ccccc21	?	?	25µM*	28µM*	8.9µM*	·
COc1cccc([C@@H]2Oc3ccc(Br)cc3C(=O)[C@@H]2OC(=O)N[C@H](C)C2CCCCC2)c1	·	·	-30%[14.2 µM]	·	·	·
c1ccc(-c2sc3ccccc3c2-c2ccc(OCCN3CCCCC3)cc2)cc1	-15%	-12%	·	-18%	·	-64*
CCN(CC)S(=O)(=O)c1ccc(C(=O)Nc2ccc(Cc3ccncc3)cc2)cc1	i	3.2µM*	?	-23%	?	-87*
COc1cc(SC#N)ccc1N=Cc1c(C)[nH]n(-c2ccc(Cl)cc2)c1=O	i	12%	?	-8%	1%	21
CCOC(=O)c1cc(-c2ccccc2)n(CCC(=O)NCCc2ccc(C)cc2)c1C	-15%	·	·	-16%	-25%[46.1 µM]	11
Cc1ccc(C)c(NC(=O)N2CCc3cc(S(=O)(=O)N4CCC(C)CC4)ccc32)c1	-10%	·	-27%[46.1 µM]	-5%	-1%[46.1 µM]	17
COc1ccc(-c2n[nH]c(C)c2-c2cscn2)c(O)c1	?	-14%	·	-10%	·	?
O=C(Nc1cccc([N+](=O)[O-])c1)N1CCN(c2ccccc2)CC1	-22%	?	-7%[46.1 µM]	-10%	-13%[46.1 µM]	-64*
O=C(CCN1C(=O)COc2ccccc21)NCCN1CCOCC1	-12%	1%	4%	-8%	0%	4
C=CC[C@@H]1C=C[C@@H](Oc2ccc(OC)cc2)[C@@H](CO)O1	·	·	-15%[14.2 µM]	·	·	·
COC(=O)[C@]1(S(=O)(=O)c2ccccc2)CC(=O)N(Cc2ccccc2)[C@@H]1c1ccccc1	·	·	·	·	·	-1
CCN(CC)CC(O)CN1c2ccccc2Sc2ccccc21 (stereo not drawn)	?	22µM*	3.2µM*	-25%	?	·
SMILES	Vaccinia mCherry	HCV inh	Marburg entry inh	Vaccinia Venus	LASV entry inh	HCMV antiviral
CC(C)n1c(CNC(=O)c2ccccc2F)nnc1SCC(=O)NC1CCCCC1	-10%	0%	?	-8%	-1%	18
CCCCSCCCNC(=O)CN1C(=O)c2cccnc2Oc2ccc(Cl)cc21	-5%	·	·	-1%	0%[46.1 µM]	0
Cc1cc(C(=O)COC(=O)C2=COCCO2)c(C)n1-c1ccccc1	-2%	?	5.6µM*	-9%	2.2µM*	?
COC(=O)[C@H]1O[C@@H](c2cc(OC)c(C)c(OC)c2OCc2ccccc2)[C@H](C)[C@H]2O[C@@]12C	·	·	-23%[14.2 µM]	·	?	·
COc1ccc(C(=O)OCC(=O)Nc2ccc(OC)c(S(=O)(=O)N3CCCCC3)c2)cc1[N+](=O)[O-]	-22%	?	4%[46.1 µM]	-7%	?	1
Cc1ccccc1CN1Cc2cccc3c2[C@H](C=CC3)CC1=O	i	·	·	-10%	·	·
Cc1cc(NC(=O)c2cn(C3CCCCC3)c(=O)c3c2c2ccccc2n3C)no1	-17%	11µM*	·	-21%	·	97
CCCNC(=O)c1c[nH]c2ccc(S(=O)(=O)N(C)c3ccc(OCC)cc3)cc2c1=O	·	22µM*	?	-26%	?	?
COC(=O)c1cccc(C23CC4(C2)[C@H](CN(Cc2ccc(C(F)(F)F)cc2)[C@@H]4c2ccccc2)C3c2ccc(C(F)(F)F)cc2)c1 (stereo partly drawn)	-11%	1%[8.37 µM]	·	-25%	·	-94*
CC12CCCCCC3=CC(=O)C=C[C@]31OCC2 (stereo partly drawn)	·	·	·	·	·	-23
FC(F)(F)c1cc(CCN2C(=S)NC[C@@H]2c2ccccc2)cc(C(F)(F)F)c1	-13%	13%	·	-25%	·	4
O=C1CC(N(CCc2ccccc2)C(=S)Nc2cc(Cl)ccc2Cl)C(=O)N1c1c(Cl)cccc1Cl (stereo not drawn)	?	?	13µM*	?	?	-25
CC(C)(C)OC(=O)N1CCC(c2c(C(=O)NCc3ccc4c(c3)OCO4)cnn2-c2ccccc2Cl)CC1	-8%	·	·	-8%	-26%[46.1 µM]	0
Cc1cc(Cl)ccc1OCC(=O)Nc1ccncc1	·	13µM*	·	·	·	-60*
CCCCc1nc(Cl)c(CO)n1Cc1ccc(-c2ccccc2-c2nn[nH]n2)cc1	-11%	0.56µM*	·	-14%	·	1
CCOC(=O)C(CC)n1nc(C)c2c(C)n(-c3ccc(C)cc3)nc2c1=O (stereo not drawn)	-8%	·	2%[46.1 µM]	-10%	9%[46.1 µM]	?
N#Cc1c(-c2ccc(C(F)(F)F)cc2)cc(-c2ccccc2)[nH]c1=S	-24%	3%	?	-12%	4%	-60*
COc1cccc(/C=N/NC(=O)CSc2cccc3cccnc23)c1	·	?	·	·	·	-92*
COc1ccc(S(=O)(=O)n2nc(C)c(S(=O)(=O)N3CCCCC3)c2C)cc1	-16%	·	·	-10%	14%[46.1 µM]	3
CCN(CC)c1ccc(/C=N/NC(=O)c2nnn(-c3nonc3N)c2C(C)C)c(O)c1	2.5µM*	1.1µM*	2.5µM*	?	?	-102*
COCCN(Cc1ccco1)C(=O)C1CCCN(c2ncnc3c2nc2n3CCCCC2)C1 (stereo not drawn)	-14%	7%	?	-17%	11µM*	-18
O=C(O)COc1ccc(/C=N/NC(=O)Cc2ccc(Cl)cc2)cc1	i	3%	?	-10%	-6%[46.1 µM]	-101*
O=C(Cc1ccc(Cl)cc1Cl)Nc1ccc(OC(F)F)c(Cl)c1	-27%	?	?	-21%	-3%	?
CCOc1ccc(S(=O)(=O)NCC(c2ccc3c(c2)OCO3)N2CCN(C)CC2)cc1 (stereo not drawn)	-26%	?	7.9µM*	-18%	?	-21
Cc1ccc(/C=C/C(=O)c2ccc(O)cc2)cc1	11µM*	-12%	?	-26%	8.9µM*	-7
CC(C)(C)OC(=O)N/N=C/c1ccc(N2CCOCC2)s1	-9%	0%	11%	-15%	1.8µM*	58
CCCn1c(SCc2nc(N)nc(N3CCCCC3)n2)nc2c1c(=O)n(C)c(=O)n2C	i	5%	-9%[46.1 µM]	-1%	-6%[46.1 µM]	48
